According to the supplement of paper PMC13380429:
A number with no mark means an inactive call.

System: Vero E6 infected with SARS-CoV-2
Assay: inhibition of SARS-CoV-2 cytopathic effect; higher = more antiviral protection, active = above 15
Details: 48 h

Structure (SMILES)	inhibition of SARS-CoV-2 cytopathic effect (1 nM) [%]	inhibition of SARS-CoV-2 cytopathic effect (8.33 nM) [%]	inhibition of SARS-CoV-2 cytopathic effect (100 nM) [%]	inhibition of SARS-CoV-2 cytopathic effect (833.33 nM) [%]	inhibition of SARS-CoV-2 cytopathic effect (10000 nM)
O=C1NCCc2[nH]c(-c3ccncc3)cc21	-0.31	-0.69	-1	-0.56	-3.45%
C[Se]C[C@H](N)C(=O)O [Se-methylselenocysteine]	2.05	1.18	0.23	0.93	1.8%
C=CCc1cc(OC)c(O)c(C(=O)NCCO)c1 [alibendol]	-1.08	-1.21	-0.53	1.71	-2.2%
CCOC(=O)C(=O)Nc1cccc(OC)c1C(N)=O	6.62	7.85	6.88	2.83	-0.82%
C[C@@H](O[C@H]1OCCN(Cc2nn[nH]c2CN(C)C)[C@H]1c1ccc(F)cc1)c1cc(C(F)(F)F)cc(C(F)(F)F)c1	-0.75	-1.76	-0.97	-4.49	7.29%
Cc1c(NC(=O)OC[C@@H]2COCCN2)cn2ncnc(Nc3ccc4c(cnn4Cc4cccc(F)c4)c3)c12	0.31	-2.14	-2.74	-8.47	-10.8%
CO[C@H]1/C=C/O[C@@]2(C)Oc3c(C)c(O)c4c(O)c(cc(O)c4c3C2=O)NC(=O)/C(C)=C\C=C\[C@H](C)[C@H](O)[C@@H](C)[C@@H](O)[C@@H](C)[C@H](OC(C)=O)[C@@H]1C [rifamycin-sv]	0.74	1.12	3.4	4.53	2.73%
CC(C)c1ccc(C(=O)c2cccs2)c(SCCCCCCCCN(C)C)n1	-1.33	0.45	2.39	1.71	68.5% (active)
Cc1cc(O)cc(C)c1Cl [chloroxylenol]	-0.09	1.72	-1.3	-0.83	0.1%
CCOc1ccc(Cc2cc([C@]34OC[C@](CO)(O3)[C@@H](O)[C@H](O)[C@H]4O)ccc2Cl)cc1 [ertugliflozin]	-4.37	-4.65	-2.3	-0.17	0.59%
COc1cc(NS(=O)(=O)c2ccc(N)cc2)ncn1 [sulfamonomethoxine]	0.65	1.44	-1.17	1.1	1.17%
CCC(Cc1c(I)cc(I)c(N)c1I)C(=O)O (stereo not given) [iopanic-acid]	2.78	2.89	1.6	0.47	2.12%
Cc1ccc(C(=O)Cn2c3c(sc2=N)CCCC3)cc1 [pifithrin-alpha]	-1.05	-0.83	-1.23	-1.09	-2.47%
CN(C)C(=N)NC(=N)N [metformin]	0.25	1.14	2.76	1.97	5.07%
C/C=C/C=C/C(=O)O [sorbic-acid]	1.14	2.26	-1.43	2.41	2.55%
CC1Cc2ccccc2N1NC(=O)c1ccc(Cl)c(S(N)(=O)=O)c1 (stereo not given) [indapamide]	0.88	2.8	0.11	1.3	1.05%
Cc1ccc(S(=O)(=O)N2CCC[C@H]2c2ccc(F)cc2)cc1	0.31	-0.49	0.49	1.4	0.86%
CC(=O)[C@]1(O)Cc2c(O)c3c(c(O)c2[C@@H](O[C@H]2C[C@H](N)[C@H](O)[C@H](C)O2)C1)C(=O)c1ccccc1C3=O [idarubicin]	-0.73	1.96	-0.94	-13.1	-6.65%
NCCCC[C@H](NC(=O)[C@@H]1CCCN1C(=O)[C@@H]1CSSC[C@H](N)C(=O)N[C@@H](Cc2ccc(O)cc2)C(=O)N[C@@H](Cc2ccccc2)C(=O)N[C@@H](CCC(N)=O)C(=O)N[C@@H](CC(N)=O)C(=O)N1)C(=O)NCC(N)=O [lypressin]	0.07	1.59	3.33	1.65	0.67%
CN(C(=O)/C=C/c1ccoc1)[C@@H]1CC[C@@]2(O)[C@H]3Cc4ccc(O)c5c4[C@@]2(CCN3CC2CC2)[C@H]1O5 [nalfurafine]	-5.32	-1.02	0.43	-2.31	-1.57%

Structure (SMILES)	inhibition of SARS-CoV-2 cytopathic effect (1 nM) [%]	inhibition of SARS-CoV-2 cytopathic effect (8.33 nM) [%]	inhibition of SARS-CoV-2 cytopathic effect (100 nM) [%]	inhibition of SARS-CoV-2 cytopathic effect (833.33 nM) [%]	inhibition of SARS-CoV-2 cytopathic effect (10000 nM)
Cc1ccc2c(=O)c3cccc(CC(=O)O)c3oc2c1C	4.48	0.61	1.92	-1.05	1.59%
CCCCCCCCCCC[C@@H](C[C@@H]1OC(=O)[C@H]1CCCCCC)OC(=O)[C@H](CC(C)C)NC=O [orlistat]	1.59	3.04	0.9	2.31	1.43%
O=C(O)c1ccccc1S [o-mercapto-benzoic-acid]	-1.65	-0.03	0.12	-2.81	-0.55%
COc1cc(N2CCOCC2)ccc1Nc1ncc(Cl)c(Nc2ccccc2NS(C)(=O)=O)n1	0.93	2.59	2.32	-2.21	-13.2%
COc1ccc(C2(O)CCC(N3CC[C@@H](NC(=O)CNC(=O)c4cccc(C(F)(F)F)c4)C3)CC2)cn1 (stereo not given in full)	-0.385	0.89	-1.07	-1.1	-0.44%
C[C@H]1c2cccc(O)c2C(=O)C2=C(O)[C@]3(O)C(=O)C(C(N)=O)=C(O)[C@@H](N(C)C)[C@@H]3[C@@H](O)[C@@H]21 [doxycycline]	-1.68	-0.605	0.42	0.08	-0.76%
CC1CCC(NC(=O)N(CCCl)N=O)CC1 (stereo not given) [semustine]	1.43	1.15	-3.63	-1.54	0.45%
c1ccc2c(-c3cnn4cc(-c5ccc(N6CCNCC6)cc5)cnc34)ccnc2c1	1.9	4.28	1.29	-6.31	-26.3%
CCCCNC(=O)[C@@H]1Cc2ccccc2N1C(=O)[C@@H](N)CC [butabindide]	1.64	1.33	-3.07	1.68	2.75%
CCNC(C)CN1CCc2c(c(=O)oc3ccccc23)C1 (stereo not given)	-2.32	0.86	-0.83	-0.78	-2.07%
CN1CCC(CNc2ccc3ncc(-c4cccc(OC(F)(F)F)c4)n3n2)CC1	2.01	5.2	2.97	-0.97	19.8% (active)
CO[C@H]1[C@H](O)[C@@H](O)[C@@H](O)[C@H](O)[C@@H]1O [pinitol]	0.84	-0.26	-2.68	-0.47	1.55%
Cn1cc(C(=O)c2cccc3ccccc23)cc1C(=O)O [napirimus]	-0.4	-1.83	0.36	-1.9	1.11%
C=CC(=O)Nc1ccc2ncnc(Nc3cccc(Br)c3)c2c1	-0.46	-1.31	-13.7	-13.8	-13.2%
Cc1nc2c(O)cccc2c(=O)[nH]1	2.07	2.96	-2.15	3.67	4.88%
O=C(Nc1ccc(S(=O)(=O)Nc2ccccc2Cl)c(Cl)c1)c1ccccn1	0.59	0.83	-1.92	2.48	0.25%
CC(N)Cc1ccc(O)cc1 (stereo not given) [hydroxyamphetamine]	1.55	-1.8	2.28	0.63	1.86%
N#CC(c1ccccc1)(c1ccccc1)c1ccccc1Cl	2.09	1.23	3.05	3.49	3.88%
CCNC1=Nc2ccc(Cl)cc2C(C)(c2ccccc2)O1 (stereo not given) [etifoxine]	2.81	2.31	0.13	2.41	-2.7%
COC(=O)c1ccc(O)cc1 [methylparaben]	-0.45	0.03	2.76	1.99	2.64%
